Source: PubChem BioAssay AID1053118 (Broad Institute, 2014)
Entries with a potency or affinity are not part of this list. The source made the active and inactive calls.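 How the source made its calls: active means fitted half-maximal concentration for ATP signal loss at most twice the top valid dose; inconclusive means flat curve between -70 and -30%, or an invalid fit; inactive means flat within ±30%, wrong direction, or potency past limit.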

Test: viability loss in HepG2 hepatoma cells – cell-based, cherry-picks, set 5, cytotoxicity control, dose response (AID 1053118)
Conditions: ATP luminescence, 72 h; series mostly up to 26 µM

SMILES | outcome
C[C@H](O)C#Cc1ccc2c(c1)O[C@H](CN(C)C)[C@H](C)CN([C@@H](C)CO)S2(=O)=O | inactive
CS(=O)(=O)N1CCN(c2ccc(NC(=O)c3ccc([N+](=O)[O-])o3)cc2)CC1 | inactive
O=C(Nc1nc(-c2ccncc2)cs1)C1COc2ccccc2O1 (stereo not drawn) | inactive
COc1ccc(C)cc1N(CC(=O)Nc1cccc(N(C)S(C)(=O)=O)c1)S(C)(=O)=O | inactive
COc1ccccc1N(CC(=O)N(CC(C)C)CC(C)C)S(=O)(=O)c1cccs1 | inactive
COCC(=O)Nc1ccc2c(c1)C(=O)N(C)[C@H]1CC[C@H](CC(=O)NCc3ccccc3Cl)O[C@H]1CO2 | inactive
O=C(Nc1ccccc1F)N1C[C@@H]2[C@H](c3ccccc31)[C@@H](CO)N2C(=O)C1CC1 | inactive
Cc1ccc(S(=O)(=O)N2CC[C@H]3[C@H](CO)Nc4ccc(-c5cccc(C(=O)N(C)C)c5)cc4[C@H]32)cc1 | inactive
C[C@H](O)C#Cc1ccc2c(c1)O[C@H](CN(C)C)[C@H](C)CN([C@H](C)CO)S2(=O)=O | inactive
C[C@@H]1CN([C@@H](C)CO)C(=O)c2cc(NC(=O)CCCN(C)C)ccc2O[C@@H]1CN(C)Cc1ccc(-c2ccccc2)cc1 | inactive
CC(C)(C)c1cc(Cl)c(O)c(NC(=S)NC(=O)c2cccnc2)c1 | inactive
CO[C@H]1CN(C)C(=O)c2cc(NC(=O)Nc3ccc(Cl)c(Cl)c3)ccc2OC[C@@H](C)NC[C@@H]1C | inactive
O=C(NCCS(=O)(=O)N1CCN(c2ccc(F)cc2)CC1)c1ccc(Br)o1 | inactive
COc1ccc(Cl)cc1NC(=O)CSc1nc(Nc2ccccc2)nc(N2CCOCC2)n1 | inactive
C[C@H](CO)N1C[C@H](C)[C@H](CN(C)C)Oc2cc(C#C[C@@H](C)O)ccc2S1(=O)=O | inactive
c1ccc2[nH]c(SCc3cn4cccnc4n3)nc2c1 | inactive
CCOC(=O)c1nnn(-c2ccc(OC)cc2)c1N | inactive
C[C@@H]1CN([C@@H](C)CO)C(=O)c2cccc(NC(=O)Nc3ccc(C(F)(F)F)cc3)c2O[C@H]1CN(C)C(=O)Nc1cccc2ccccc12 | inactive
Nc1nc(-c2cc3c(cc2Cl)OCCO3)cs1 | inactive
COC(=O)C[C@@H]1CC[C@@H]2[C@@H](COc3ccc(NC(=O)Cc4cccs4)cc3C(=O)N2C)O1 | inactive
CC(C)(C)[S@@](=O)N1Cc2cc(C(=O)NCc3ccccc3F)nc(-c3cccc(-c4ccncc4)c3)c2[C@H]1CCO | inactive

SMILES | outcome
O=C(CSc1nc2ncc(Cl)cc2[nH]1)c1c[nH]c2ccccc12 | inactive
Cc1ccc(Nc2nnc(SCc3ccccc3)s2)cc1 | inactive
C[C@H](CO)N1C[C@H](C)[C@@H](CN(C)Cc2ccccc2)Oc2ncc(-c3ccccc3)cc2C1=O | inactive
C[C@@H]1CN([C@@H](C)CO)C(=O)c2cc(-c3ccccc3)cnc2O[C@@H]1CN(C)Cc1ccccc1 | inactive
N#Cc1ccc(-c2ccc3c(c2)[C@@H]2[C@@H](CCN2S(=O)(=O)c2cccc(F)c2)[C@H](CO)N3)cc1 | inactive
CC(C)CNC(=O)c1coc(=O)c(Br)c1 | inactive
CCN(Cc1ccncc1)C(=O)c1ccc2c(c1)S(=O)(=O)c1ccccc1C2=O | inactive
CCOc1cccc(C(=O)Nc2ccc(N(CC)CC)cc2)c1 | inactive
COc1cccc(CN2CCN(C(=O)c3ccc(-c4ccccc4)cc3)CC2)c1OC | inactive
O=S(=O)(c1ccccc1F)N1CC[C@@H]2[C@H]1c1cc(-c3cccc(F)c3)ccc1N[C@@H]2CO | inactive
COC(=O)c1c(NC(=O)CN2CCN(c3ccccc3Cl)CC2)sc(C)c1C | inactive
C[C@@H]1CN([C@H](C)CO)C(=O)c2cc(-c3ccccc3)cnc2O[C@@H]1CN(C)Cc1ccccc1 | inactive
N#C[C@H]1[C@H](c2ccccc2C2=CCCCC2)[C@H](CO)N1S(=O)(=O)c1ccccc1 | inactive
O=C(Nc1ccccc1F)N1C[C@H]2[C@@H](c3ccccc31)[C@H](CO)N2C(=O)C1CC1 | inactive
CN1c2ccc(-c3ccccc3)cc2[C@H]2[C@H](CCN2C(=O)CN2CCOCC2)[C@H]1CO | inactive
C[C@H](O)C#Cc1ccc2c(c1)O[C@@H](CN(C)C)[C@H](C)CN([C@@H](C)CO)S2(=O)=O | inactive
CO[C@H]1CN(C)C(=O)c2cc(NC(C)=O)ccc2OC[C@@H](C)N(C(=O)CN2CCOCC2)C[C@H]1C | inactive
Nc1c(C(=O)NCc2ccco2)nnn1Cc1ccccc1 | inactive
CSc1ccccc1C(=O)C1CCCN(C(=O)CCc2cccnc2)C1 (stereo not drawn) | inactive
N#Cc1ccc(-c2ccc3c(c2)[C@H]2[C@H](CCN2S(=O)(=O)c2cccc(F)c2)[C@H](CO)N3)cc1 | inactive
Cc1oc2ccc(O)cc2c1C(=O)c1ccc(Br)cc1 | inactive

SMILES | outcome
OC(CNC1CCCc2ccccc21)COc1c(Cl)cccc1Cl (stereo not drawn) | inactive
COCC(=O)Nc1ccc2c(c1)C(=O)N(C)[C@@H]1CC[C@@H](CC(=O)NCc3ccccc3Cl)O[C@@H]1CO2 | inactive
CCN1CCN(C(c2ccccc2)c2nnnn2Cc2ccccc2)CC1 (stereo not drawn) | inactive
COc1cccc(-c2ccc3c(c2)[C@H]2[C@H](CCN2S(=O)(=O)c2cccc(OC)c2)[C@H](CO)N3)c1 | inactive
C[C@@H]1CN([C@H](C)CO)C(=O)c2cc(-c3ccccc3)cnc2O[C@H]1CN(C)Cc1ccccc1 | inactive
CN(C)c1ccc(-c2ccnc3c2CC(C)(C(=O)NCC2CC2)O3)cc1 (stereo not drawn) | inactive
C[C@@H]1CN([C@H](C)CO)C(=O)c2cccc(NC(=O)Nc3ccc(C(F)(F)F)cc3)c2O[C@H]1CN(C)C(=O)Nc1cccc2ccccc12 | inactive
CCOC(=O)C1=C(C)Nc2nc3ccccc3n2C1c1ccncc1 (stereo not drawn) | inactive
COc1cccc(-c2ccc3c(c2)[C@@H]2[C@@H](CCN2S(=O)(=O)c2cccc(OC)c2)[C@@H](CO)N3)c1 | inactive
CC(=O)Nc1cccc(-c2ccnc3c2CC(C)(C(=O)Nc2cccc(C(F)(F)F)c2)O3)c1 (stereo not drawn) | inactive
C[C@H](CO)N1C[C@H](C)[C@H](CN(C)Cc2ccccc2)Oc2ncc(-c3ccccc3)cc2C1=O | inactive
Cc1ccc(S(=O)(=O)N2CC[C@@H]3[C@H](CO)Nc4ccc(-c5cccc(C(=O)N(C)C)c5)cc4[C@@H]32)cc1 | inactive
Cc1cccc(NC(=O)c2ccc(S(=O)(=O)N3CCCCC3)cc2)n1 | inactive
COc1cccc(S(=O)(=O)N2CC[C@@H]3[C@H]2c2cc(-c4ccc(C#N)cc4)ccc2N[C@@H]3CO)c1 | inactive
COCC(=O)Nc1ccc2c(c1)C(=O)N(C)[C@H]1CC[C@H](CC(=O)NCc3ccccc3Cl)O[C@@H]1CO2 | inactive
C[C@@H]1CN([C@H](C)CO)C(=O)c2cc(-c3ccccc3)cnc2O[C@H]1CN(C)C(=O)c1cccc(F)c1 | inactive
Cc1c(NC(=O)c2ccc3nsnc3c2)cccc1[N+](=O)[O-] | inactive
CCc1ccc(NC(=O)CSc2nnc(-c3ccco3)o2)cc1 | inactive
CN(C)C(=O)c1ccc(-c2ccc3c(c2)[C@@H]2[C@@H](CCN2C(=O)c2ccc(F)cc2)[C@H](CO)N3C)cc1 | inactive
O=C(CCNS(=O)(=O)c1cccc2nonc12)NC1CCCc2ccccc21 (stereo not drawn) | inactive
COc1ccccc1CC(=O)OC(C)C(=O)Nc1ccc(S(=O)(=O)N2CCCCC2)cc1 (stereo not drawn) | inactive

SMILES | outcome
CCOc1ccccc1NC(=O)c1c(NC(=O)CCC(=O)O)sc2c1CCCCC2 | inactive
O=S(=O)(c1ccccc1F)N1CC[C@@H]2[C@H](CO)Nc3ccc(-c4cccc(F)c4)cc3[C@@H]21 | inactive
N#Cc1ccc(-c2ccc3c(c2)[C@@H]2[C@@H](CCN2S(=O)(=O)c2ccccc2F)[C@H](CO)N3)cc1 | inactive
CCCCNC(=O)Nc1nc2ccc(CC)cc2s1 | inactive
COC(=O)c1cn(CC(=O)NCc2ccco2)c2ccccc12 | inactive
CN(C)C(=O)c1ccc(-c2ccc3c(c2)[C@@H]2[C@@H](CCN2C(=O)c2ccc(F)cc2)[C@@H](CO)N3C)cc1 | inactive
N#C[C@@H]1[C@@H](c2ccccc2C2=CCCCC2)[C@@H](CO)N1S(=O)(=O)c1ccccc1 | inactive
COC(=O)C[C@H]1CC[C@H]2[C@@H](COc3ccc(NC(=O)Cc4cccs4)cc3C(=O)N2C)O1 | inactive
C[C@H]1CN([C@@H](C)CO)C(=O)c2cc(-c3ccccc3)cnc2O[C@@H]1CN(C)Cc1ccccc1 | inactive
C[C@@H]1CN([C@@H](C)CO)C(=O)c2cc(-c3ccncc3)cnc2O[C@@H]1CN(C)C(=O)Cc1cccnc1 | inactive
O=C(c1cccnc1)N1C[C@H]2[C@@H](c3ccccc31)[C@H](CO)N2CC1CCCC1 | inactive
C[C@H]1CN([C@@H](C)CO)C(=O)c2cc(-c3ccccc3)cnc2O[C@@H]1CN(C)C(=O)c1cccc(F)c1 | inactive
C[C@H](CO)N1C[C@H](C)[C@H](CN(C)C(=O)c2cccc(F)c2)Oc2ncc(-c3ccccc3)cc2C1=O | inactive
O=C(CC1Nc2ccccc2NC1=O)Nc1ccc2c(c1)OCO2 (stereo not drawn) | inactive
O=C(CCC(=O)c1cccs1)NCc1cccnc1 | inactive
CO[C@H]1CN(C)C(=O)c2cc(NC(=O)Nc3cc(Cl)cc(Cl)c3)ccc2OC[C@H](C)NC[C@@H]1C | inactive
O=C(CN1CCCC1)Nc1ccc(Oc2ccc(NC(=O)CN3CCCC3)cc2)cc1 | inactive
N#C[C@@H]1[C@H](c2ccccc2C2=CCCCC2)[C@@H](CO)N1S(=O)(=O)c1ccccc1 | inactive
C[C@@H]1CN([C@H](C)CO)C(=O)c2cc(NC(=O)C3CCCCC3)ccc2O[C@H]1CN(C)Cc1ccc(-c2ccccc2)cc1 | inactive
C[C@H]1CN([C@@H](C)CO)C(=O)c2cc(NC(=O)C3CCCCC3)ccc2O[C@H]1CN(C)Cc1ccc(-c2ccccc2)cc1 | inactive
